This is an account of results in paper PMC7862700, “An all-to-all approach to the identification of sequence-specific readers for epigenetic DNA modifications on cytosine”.

Common to all, as to assay: DAPPL (digital affinity profiling via proximity ligation, sequencing); 10 mM Tris-HCl pH 7.5, 50 mM NaCl, 1 mM DTT, 4% glycerol, room temperature, 30 min; GST-TFs on glutathione beads, 16-mer random dsDNA library, 0.1% formaldehyde crosslink after washing; high values mean tight binding
In one assay the target is T1, FEV (Homo sapiens, UniProt Q99581 1-238).
T1 sequence: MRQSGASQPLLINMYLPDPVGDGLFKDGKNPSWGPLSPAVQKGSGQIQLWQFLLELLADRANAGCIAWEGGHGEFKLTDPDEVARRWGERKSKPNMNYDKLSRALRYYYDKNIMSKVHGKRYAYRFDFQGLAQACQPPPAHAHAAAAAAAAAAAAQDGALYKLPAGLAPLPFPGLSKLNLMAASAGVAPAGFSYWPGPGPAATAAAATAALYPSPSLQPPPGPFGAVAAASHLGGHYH
To be noted: protein: recombinant; tags: N-terminal GST; dsDNA, one strand shown. In a few lines: (§1)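 Human transcription factors carrying a GST fusion were produced in yeast, bound to glutathione beads, tagged with DNA barcodes and pooled together with a tag-only sample. Each pool was held with 200 nmole of a random double-stranded 16-mer DNA library in Tris/NaCl/DTT/glycerol buffer for 30 min at room temperature, then washed, crosslinked in 0.1% formaldehyde, proximity-ligated with BsaI/T4 ligase (1 h, 37 °C), PCR-amplified and sequenced on an Illumina NextSeq500. Binding signal is the read frequency of each hexamer for a given factor divided by its frequency in the tag-only sample.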

Another assay deals with ETV5 (Homo sapiens, UniProt P41161 1-510). The following applies: protein: recombinant; tags: N-terminal GST; dsDNA, one strand shown. In a few lines:
as §1

For the next assay, the target named is HSF1 (Homo sapiens, UniProt Q00613 1-529). The following applies: protein: recombinant; tags: N-terminal GST; chain copies: 3; dsDNA, one strand shown. In short, it runs like this:
as §1

Another assay concerns the target T2, SPIC (Homo sapiens, UniProt Q8N5J4 1-248).
T2 sequence: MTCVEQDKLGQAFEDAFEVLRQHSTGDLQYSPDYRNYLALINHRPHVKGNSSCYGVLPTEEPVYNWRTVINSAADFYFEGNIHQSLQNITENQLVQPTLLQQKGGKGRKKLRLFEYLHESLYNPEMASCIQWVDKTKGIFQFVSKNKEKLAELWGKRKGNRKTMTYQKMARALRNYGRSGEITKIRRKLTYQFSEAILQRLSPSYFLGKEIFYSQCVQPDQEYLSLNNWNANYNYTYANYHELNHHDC
To be noted: protein: recombinant; tags: N-terminal GST; dsDNA, one strand shown. In short, it runs like this: as §1

The next assay deals with ELF4 (Homo sapiens, UniProt Q99607 1-663). The following applies: protein: recombinant; tags: N-terminal GST; dsDNA, one strand shown. In a few lines: as §1
Chain of ELF4 (Q99607 whole entry): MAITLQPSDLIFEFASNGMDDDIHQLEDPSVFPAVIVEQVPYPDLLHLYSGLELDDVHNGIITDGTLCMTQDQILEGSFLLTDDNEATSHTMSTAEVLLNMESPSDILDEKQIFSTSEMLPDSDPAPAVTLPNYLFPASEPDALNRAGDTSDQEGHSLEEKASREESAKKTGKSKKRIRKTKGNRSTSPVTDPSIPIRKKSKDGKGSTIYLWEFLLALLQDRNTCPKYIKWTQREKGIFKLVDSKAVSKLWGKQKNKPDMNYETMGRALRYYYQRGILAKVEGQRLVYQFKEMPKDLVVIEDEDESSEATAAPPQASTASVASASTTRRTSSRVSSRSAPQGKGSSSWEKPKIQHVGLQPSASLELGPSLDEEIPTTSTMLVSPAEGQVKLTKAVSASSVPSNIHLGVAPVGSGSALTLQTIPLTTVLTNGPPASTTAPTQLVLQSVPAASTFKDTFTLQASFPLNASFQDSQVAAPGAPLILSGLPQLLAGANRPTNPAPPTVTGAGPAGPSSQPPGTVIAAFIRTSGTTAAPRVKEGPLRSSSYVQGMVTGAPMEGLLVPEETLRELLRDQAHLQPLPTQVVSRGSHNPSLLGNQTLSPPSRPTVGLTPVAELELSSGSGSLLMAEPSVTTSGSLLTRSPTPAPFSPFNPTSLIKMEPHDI
The target of a further assay is T3, ELK4 (Homo sapiens, UniProt P28324-2 1-405).
T3 sequence: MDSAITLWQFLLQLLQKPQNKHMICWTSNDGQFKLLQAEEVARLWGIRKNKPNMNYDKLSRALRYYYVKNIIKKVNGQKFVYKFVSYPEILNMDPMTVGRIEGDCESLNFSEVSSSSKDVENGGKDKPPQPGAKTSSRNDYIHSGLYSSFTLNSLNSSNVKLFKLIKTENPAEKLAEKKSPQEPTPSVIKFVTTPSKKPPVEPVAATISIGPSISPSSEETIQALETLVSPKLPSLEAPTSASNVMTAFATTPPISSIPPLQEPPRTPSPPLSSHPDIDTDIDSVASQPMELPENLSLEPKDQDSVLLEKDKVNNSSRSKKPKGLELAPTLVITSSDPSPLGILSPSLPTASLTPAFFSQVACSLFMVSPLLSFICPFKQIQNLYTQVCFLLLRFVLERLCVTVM
The following applies: protein: recombinant; tags: N-terminal GST; dsDNA, one strand shown. In short, it runs like this: as §1

A further assay addresses T4, ETV2 (Homo sapiens, UniProt O00321 1-342).
T4 sequence: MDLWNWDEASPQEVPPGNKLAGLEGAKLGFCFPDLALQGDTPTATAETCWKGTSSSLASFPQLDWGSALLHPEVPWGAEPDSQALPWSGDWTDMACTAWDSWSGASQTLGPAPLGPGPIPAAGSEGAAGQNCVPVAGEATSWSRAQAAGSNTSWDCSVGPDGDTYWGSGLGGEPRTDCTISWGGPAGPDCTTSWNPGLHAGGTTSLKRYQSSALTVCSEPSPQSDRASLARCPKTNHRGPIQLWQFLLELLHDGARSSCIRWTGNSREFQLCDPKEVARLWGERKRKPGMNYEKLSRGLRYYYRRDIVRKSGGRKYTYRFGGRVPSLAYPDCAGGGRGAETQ
To be noted: protein: recombinant; tags: N-terminal GST; dsDNA, one strand shown. In a few lines:
as §1

Another assay deals with T5, ELF3 (Homo sapiens, UniProt P78545 1-371).
T5 sequence: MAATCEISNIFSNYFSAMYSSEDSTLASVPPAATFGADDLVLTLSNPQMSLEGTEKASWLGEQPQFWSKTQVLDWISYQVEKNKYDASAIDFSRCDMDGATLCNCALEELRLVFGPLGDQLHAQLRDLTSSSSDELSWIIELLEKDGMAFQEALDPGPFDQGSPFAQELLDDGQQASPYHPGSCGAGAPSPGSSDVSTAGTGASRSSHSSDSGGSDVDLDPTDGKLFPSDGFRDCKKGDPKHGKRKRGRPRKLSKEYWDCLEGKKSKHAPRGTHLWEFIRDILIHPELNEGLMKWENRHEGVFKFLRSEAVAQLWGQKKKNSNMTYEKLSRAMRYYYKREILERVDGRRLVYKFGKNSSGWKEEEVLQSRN
The following applies: protein: recombinant; tags: N-terminal GST; dsDNA, one strand shown. In short, it runs like this: as §1

Another assay has as its target CRX (Homo sapiens, UniProt O43186 1-299). The following applies: protein: recombinant; tags: N-terminal GST; dsDNA, one strand shown. In short, it runs like this: as §1
For the next assay, the target named is ETV1 (Homo sapiens, UniProt P50549 1-477). To be noted: protein: recombinant; tags: N-terminal GST; dsDNA, one strand shown. In a few lines:
as §1

The target in another assay is T6, ERF (Homo sapiens, UniProt P50548 1-548).
T6 sequence: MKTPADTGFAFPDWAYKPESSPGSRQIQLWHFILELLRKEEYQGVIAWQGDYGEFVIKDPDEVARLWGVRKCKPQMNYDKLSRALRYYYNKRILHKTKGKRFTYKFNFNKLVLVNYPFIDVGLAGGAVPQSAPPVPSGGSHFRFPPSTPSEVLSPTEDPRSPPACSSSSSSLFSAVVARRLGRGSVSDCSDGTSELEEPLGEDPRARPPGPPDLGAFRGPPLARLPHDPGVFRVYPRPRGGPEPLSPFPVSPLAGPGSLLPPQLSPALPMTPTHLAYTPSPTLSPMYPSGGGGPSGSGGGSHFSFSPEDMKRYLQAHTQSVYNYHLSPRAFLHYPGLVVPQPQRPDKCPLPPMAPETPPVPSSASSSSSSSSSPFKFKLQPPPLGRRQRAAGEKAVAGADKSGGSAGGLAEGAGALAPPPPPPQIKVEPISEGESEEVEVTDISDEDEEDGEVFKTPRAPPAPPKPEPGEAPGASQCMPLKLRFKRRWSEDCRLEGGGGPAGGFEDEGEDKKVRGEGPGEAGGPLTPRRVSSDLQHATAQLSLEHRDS
To be noted: protein: recombinant; tags: N-terminal GST; dsDNA, one strand shown. In a few lines: as §1

The target in the next assay is T7, ETV3L (Homo sapiens, UniProt Q6ZN32 1-361).
T7 sequence: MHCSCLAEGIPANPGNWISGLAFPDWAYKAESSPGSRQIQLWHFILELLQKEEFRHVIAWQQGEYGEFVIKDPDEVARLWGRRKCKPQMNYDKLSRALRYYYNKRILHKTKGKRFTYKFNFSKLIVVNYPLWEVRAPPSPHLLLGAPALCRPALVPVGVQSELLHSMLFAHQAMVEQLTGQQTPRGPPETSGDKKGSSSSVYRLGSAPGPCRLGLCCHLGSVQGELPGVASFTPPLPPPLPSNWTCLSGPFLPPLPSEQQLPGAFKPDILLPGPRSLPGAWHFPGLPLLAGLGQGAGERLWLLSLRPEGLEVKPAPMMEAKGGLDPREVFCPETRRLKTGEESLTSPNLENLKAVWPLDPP
The following applies: protein: recombinant; tags: N-terminal GST; dsDNA, one strand shown. In short, it runs like this: as §1

The next assay addresses T8, ETS2 (Homo sapiens, UniProt P15036 1-469).
T8 sequence: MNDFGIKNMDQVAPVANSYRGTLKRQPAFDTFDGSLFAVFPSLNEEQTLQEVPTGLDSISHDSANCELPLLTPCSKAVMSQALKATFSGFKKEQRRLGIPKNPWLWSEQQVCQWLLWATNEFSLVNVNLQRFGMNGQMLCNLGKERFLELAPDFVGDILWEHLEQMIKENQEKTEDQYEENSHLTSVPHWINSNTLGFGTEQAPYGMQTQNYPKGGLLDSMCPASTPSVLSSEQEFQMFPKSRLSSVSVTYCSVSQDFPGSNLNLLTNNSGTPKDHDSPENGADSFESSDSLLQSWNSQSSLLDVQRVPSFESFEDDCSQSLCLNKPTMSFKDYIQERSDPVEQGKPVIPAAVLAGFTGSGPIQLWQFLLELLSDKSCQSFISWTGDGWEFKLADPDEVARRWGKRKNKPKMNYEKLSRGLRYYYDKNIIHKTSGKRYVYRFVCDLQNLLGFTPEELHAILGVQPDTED
The following applies: protein: recombinant; tags: N-terminal GST; dsDNA, one strand shown. In a few lines: as §1

The target in the next assay is T9, SPDEF (Homo sapiens, UniProt O95238 1-335).
T9 sequence: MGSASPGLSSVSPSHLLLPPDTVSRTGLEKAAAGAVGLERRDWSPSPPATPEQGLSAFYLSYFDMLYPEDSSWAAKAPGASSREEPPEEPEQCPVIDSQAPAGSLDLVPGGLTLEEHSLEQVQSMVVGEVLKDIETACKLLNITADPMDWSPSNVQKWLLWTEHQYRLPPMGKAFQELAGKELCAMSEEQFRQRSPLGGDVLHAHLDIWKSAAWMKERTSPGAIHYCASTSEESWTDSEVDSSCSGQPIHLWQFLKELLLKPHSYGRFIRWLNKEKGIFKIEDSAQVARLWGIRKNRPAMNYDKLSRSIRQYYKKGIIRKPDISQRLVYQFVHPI
To be noted: protein: recombinant; tags: N-terminal GST; dsDNA, one strand shown. In a few lines: as §1

Another assay has as its target T10, ETV7 (Homo sapiens, UniProt Q9Y603 1-341).
T10 sequence: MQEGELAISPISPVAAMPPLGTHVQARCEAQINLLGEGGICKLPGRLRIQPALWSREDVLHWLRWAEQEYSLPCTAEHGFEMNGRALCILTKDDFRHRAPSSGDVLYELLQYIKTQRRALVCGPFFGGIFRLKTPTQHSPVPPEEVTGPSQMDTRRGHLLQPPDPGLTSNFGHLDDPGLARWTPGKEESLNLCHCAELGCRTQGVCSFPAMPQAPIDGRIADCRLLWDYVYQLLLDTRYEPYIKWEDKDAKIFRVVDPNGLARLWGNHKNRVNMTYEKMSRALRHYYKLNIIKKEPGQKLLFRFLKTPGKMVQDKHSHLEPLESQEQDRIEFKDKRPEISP
The following applies: protein: recombinant; tags: N-terminal GST; dsDNA, one strand shown. In short, it runs like this:
as §1

For the next assay, the target named is T11, ELF5 (Homo sapiens, UniProt Q9UKW6-2 1-255).
T11 sequence: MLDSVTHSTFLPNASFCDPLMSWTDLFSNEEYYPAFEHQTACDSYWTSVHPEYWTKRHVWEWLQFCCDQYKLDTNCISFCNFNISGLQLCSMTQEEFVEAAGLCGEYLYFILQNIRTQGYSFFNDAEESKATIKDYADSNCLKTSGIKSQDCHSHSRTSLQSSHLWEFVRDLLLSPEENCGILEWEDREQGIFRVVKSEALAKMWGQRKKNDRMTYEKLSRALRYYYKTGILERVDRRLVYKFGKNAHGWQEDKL
The following applies: protein: recombinant; tags: N-terminal GST; dsDNA, one strand shown. In a few lines: as §1

In a further assay the target is T12, ETV3 (Homo sapiens, UniProt P41162-2 1-143).
T12 sequence: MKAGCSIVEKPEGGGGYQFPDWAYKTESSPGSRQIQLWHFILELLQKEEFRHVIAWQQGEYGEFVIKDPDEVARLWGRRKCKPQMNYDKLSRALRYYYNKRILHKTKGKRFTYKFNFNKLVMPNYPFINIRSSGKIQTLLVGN
To be noted: protein: recombinant; tags: N-terminal GST; dsDNA, one strand shown. In short, it runs like this:
as §1

A further assay addresses ETV6 (Homo sapiens, UniProt P41212 1-452). To be noted: protein: recombinant; tags: N-terminal GST; dsDNA, one strand shown. In short, it runs like this:
as §1

Chain of ETV5 (P41161 whole entry): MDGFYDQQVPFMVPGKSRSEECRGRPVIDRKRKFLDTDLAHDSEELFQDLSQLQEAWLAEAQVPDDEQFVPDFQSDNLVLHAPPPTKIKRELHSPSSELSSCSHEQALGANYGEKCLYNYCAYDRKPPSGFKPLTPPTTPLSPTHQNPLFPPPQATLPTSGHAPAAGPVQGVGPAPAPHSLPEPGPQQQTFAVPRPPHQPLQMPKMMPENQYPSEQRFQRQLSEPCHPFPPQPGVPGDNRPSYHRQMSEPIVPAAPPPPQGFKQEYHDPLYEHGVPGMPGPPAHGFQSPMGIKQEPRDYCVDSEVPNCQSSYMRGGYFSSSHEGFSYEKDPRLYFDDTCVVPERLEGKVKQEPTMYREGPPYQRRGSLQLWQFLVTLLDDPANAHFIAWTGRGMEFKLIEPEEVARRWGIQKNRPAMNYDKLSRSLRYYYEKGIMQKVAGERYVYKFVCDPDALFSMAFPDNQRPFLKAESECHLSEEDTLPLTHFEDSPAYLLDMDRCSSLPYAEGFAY
Chain of ETV6 (P41212 whole entry): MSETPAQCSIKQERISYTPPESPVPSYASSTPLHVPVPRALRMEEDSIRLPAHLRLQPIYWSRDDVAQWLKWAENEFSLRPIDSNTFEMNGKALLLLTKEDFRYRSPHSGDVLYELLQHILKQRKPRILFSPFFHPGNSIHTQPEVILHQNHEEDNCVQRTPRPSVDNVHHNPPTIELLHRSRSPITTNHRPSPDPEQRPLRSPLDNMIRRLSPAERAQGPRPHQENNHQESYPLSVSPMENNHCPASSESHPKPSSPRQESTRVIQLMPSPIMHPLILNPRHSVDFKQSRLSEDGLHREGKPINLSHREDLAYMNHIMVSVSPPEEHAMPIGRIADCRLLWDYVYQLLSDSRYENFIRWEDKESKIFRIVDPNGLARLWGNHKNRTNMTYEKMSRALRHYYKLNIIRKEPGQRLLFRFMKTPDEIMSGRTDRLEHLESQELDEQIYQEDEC
Chain of HSF1 (Q00613 whole entry): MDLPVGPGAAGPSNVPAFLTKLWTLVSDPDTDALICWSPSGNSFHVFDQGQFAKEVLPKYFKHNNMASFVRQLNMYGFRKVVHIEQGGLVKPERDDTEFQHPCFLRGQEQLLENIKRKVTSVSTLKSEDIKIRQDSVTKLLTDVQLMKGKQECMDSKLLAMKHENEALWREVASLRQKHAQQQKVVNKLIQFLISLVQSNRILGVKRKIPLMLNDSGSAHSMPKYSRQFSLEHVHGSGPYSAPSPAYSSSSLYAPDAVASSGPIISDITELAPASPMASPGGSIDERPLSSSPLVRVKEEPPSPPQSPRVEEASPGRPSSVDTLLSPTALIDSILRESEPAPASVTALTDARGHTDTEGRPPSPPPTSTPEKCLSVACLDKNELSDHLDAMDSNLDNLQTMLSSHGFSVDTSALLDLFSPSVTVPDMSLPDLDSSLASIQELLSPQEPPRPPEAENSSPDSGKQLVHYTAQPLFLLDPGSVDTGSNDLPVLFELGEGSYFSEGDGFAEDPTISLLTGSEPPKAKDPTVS
Chain of ETV1 (P50549 whole entry): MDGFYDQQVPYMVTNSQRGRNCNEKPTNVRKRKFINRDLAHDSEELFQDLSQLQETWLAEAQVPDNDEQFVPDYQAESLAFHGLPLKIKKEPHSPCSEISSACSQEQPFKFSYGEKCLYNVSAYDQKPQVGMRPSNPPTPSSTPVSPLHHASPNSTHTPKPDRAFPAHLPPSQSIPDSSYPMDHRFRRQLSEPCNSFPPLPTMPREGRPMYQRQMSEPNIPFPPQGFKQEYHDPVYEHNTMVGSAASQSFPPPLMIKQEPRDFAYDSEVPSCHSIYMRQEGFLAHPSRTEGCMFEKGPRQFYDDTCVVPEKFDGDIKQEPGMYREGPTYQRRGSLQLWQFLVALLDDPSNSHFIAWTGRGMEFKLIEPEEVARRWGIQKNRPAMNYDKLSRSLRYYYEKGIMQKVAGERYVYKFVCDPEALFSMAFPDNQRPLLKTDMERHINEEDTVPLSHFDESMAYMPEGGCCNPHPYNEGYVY
Chain of CRX (O43186 whole entry): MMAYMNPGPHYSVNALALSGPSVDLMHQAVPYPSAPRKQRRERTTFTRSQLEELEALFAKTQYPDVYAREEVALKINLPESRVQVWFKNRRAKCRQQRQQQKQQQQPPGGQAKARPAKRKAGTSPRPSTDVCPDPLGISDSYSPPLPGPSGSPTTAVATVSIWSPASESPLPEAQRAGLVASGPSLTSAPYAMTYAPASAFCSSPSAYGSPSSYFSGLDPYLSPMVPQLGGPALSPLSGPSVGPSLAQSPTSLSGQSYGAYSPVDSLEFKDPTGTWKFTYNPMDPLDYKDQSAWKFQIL

On to GCCTTA, for which the binding signal with FEV was 1.11 fold enrichment (6-mer frequency, TF over GST control); with ETV5 it was 1.13 fold enrichment (6-mer frequency, TF over GST control); with HSF1 it was 1.3 fold enrichment (6-mer frequency, TF over GST control); with SPIC, 1.07 fold enrichment (6-mer frequency, TF over GST control); in the assay with ELF4 it was 1.3 fold enrichment (6-mer frequency, TF over GST control); in the assay with ELK4 it was 1.1 fold enrichment (6-mer frequency, TF over GST control). Further, the binding signal is 1.1 fold enrichment (6-mer frequency, TF over GST control) with ETV2; 1.24 fold enrichment (6-mer frequency, TF over GST control) with ELF3; 1.64 fold enrichment (6-mer frequency, TF over GST control) with CRX; 1.14 fold enrichment (6-mer frequency, TF over GST control) with ETV1; 1.15 fold enrichment (6-mer frequency, TF over GST control) with ERF; 1.04 fold enrichment (6-mer frequency, TF over GST control) with ETV3L. Moreover, the binding signal with ETS2 is 1.15 fold enrichment (6-mer frequency, TF over GST control); with SPDEF, 1.12 fold enrichment (6-mer frequency, TF over GST control); with ETV7 it was 1.18 fold enrichment (6-mer frequency, TF over GST control); in the assay with ELF5, 1.14 fold enrichment (6-mer frequency, TF over GST control); with ETV3, 1.08 fold enrichment (6-mer frequency, TF over GST control); with ETV6, 1.07 fold enrichment (6-mer frequency, TF over GST control).
